Measured values as given in the supplement of paper PMC10477191.
± gives the standard deviation of the averaged measurements.

These molecules were tested on Drosophila ezoana antennal basiconic sensillum ab3 (assay: odor-evoked OSN spike response (post minus pre-stimulus); higher = stronger neuronal excitation). Conditions: odor dilution: 10^-4.
How it was run: (§1)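 The response is the change in spike frequency between pre-stimulus and post-stimulus windows, averaged over replicate sensilla. Both windows lasted 1 second, and spikes were counted with Auto Spike software. Single sensillum recordings used a tungsten electrode at the base of antennal basiconic sensilla on restrained adult flies, with up to 3 sensilla per fly, and odorant at 10^−4 in mineral oil or DMSO (10 µl on filter paper) was delivered as a 500 ms pulse into a charcoal-filtered, humidified 1.5 l min^−1 air stream.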

In order of falling “odor-evoked OSN spike response” value:
1. CCCCCC(=O)OCC [ethyl hexanoate]  141 ± 28 spikes/s
2. CC(=O)C(C)O (configuration not stated) [acetoin]  135 ± 51 spikes/s
3. CCOC(=O)CC(C)O (configuration not stated) [Ethyl-3-hydroxybutyrate]  133 ± 55 spikes/s
4. CCOC(=O)C(C)O (configuration not stated) [Ethyl lactate]  129 ± 36 spikes/s
5. CCCCCCOC(C)=O [Hexyl acetate]  121 ± 33 spikes/s
6. CCCCCOC(C)=O [pentyl acetate]  120 ± 29 spikes/s
7. COC(=O)c1ccccc1O [Methyl salicylate]  64.8 ± 22 spikes/s
8. CCCCCC(C)=O [2-heptanone]  64.7 ± 28 spikes/s
9. CCOC(=O)c1ccccc1 [ethyl benzoate]  64 ± 27 spikes/s
10. CCOC(C)=O [Ethyl acetate]  60.2 ± 27 spikes/s
11. CCCCCCCC(C)=O [2-nonanone]  57.8 ± 38 spikes/s
12. CCc1ccc(O)c(OC)c1 [4-Ethylguaiacol]  57.6 ± 32 spikes/s
13. CC(=O)OCCC(C)C [Isopentyl acetate]  55.5 ± 29 spikes/s
14. CCCCC(C)O (configuration not stated) [2-hexanol]  55 ± 32 spikes/s
15. CCCCCCCC(C)O (configuration not stated) [2-nonanol]  55 ± 26 spikes/s
16. CC(C)OC(=O)c1ccccc1 [isopropyl benzoate]  54.9 ± 29 spikes/s
17. CCCCCCO [1-hexanol]  53 ± 23 spikes/s
18. CCCCC(C)=O [2-hexanone]  52.9 ± 26 spikes/s
19. CC(C)=CCCC(C)=CC=O (mixture of isomers) [citral]  52.2 ± 25 spikes/s
20. CCCC(=O)CC [3-hexanone]  52 ± 27 spikes/s
21. CC(O)C(C)O (configuration not stated) [2,3-Butanediol]  51.5 ± 25 spikes/s
22. CCCOC(C)=O [propyl acetate]  50 ± 27 spikes/s

These molecules were tested on Drosophila ezoana antennal basiconic sensillum ab8 in the same assay as above. Conditions: odor dilution: 10^-4.
How it was run: as §1

In order of falling “odor-evoked OSN spike response” value:
1. CCCCCCO [1-hexanol]  176 ± 44 spikes/s
2. CCCCCOC(C)=O [pentyl acetate]  122 ± 45 spikes/s
3. C=CC(O)CCCCC (configuration not stated) [1-octen-3-ol]  118 ± 51 spikes/s
4. CCOC(=O)CC(C)O (configuration not stated) [Ethyl-3-hydroxybutyrate]  108 ± 45 spikes/s
5. CCCCCCOC(C)=O [Hexyl acetate]  88.7 ± 39 spikes/s
6. CCC(=O)OCCC(C)C [Isopentyl propionate]  79 ± 39 spikes/s
7. CCCCCC(=O)OCC [ethyl hexanoate]  77.2 ± 32 spikes/s
8. CC(=O)OCCC(C)C [Isopentyl acetate]  73.6 ± 38 spikes/s
9. CC(=O)c1ccccc1 [Acetophenone]  71.8 ± 25 spikes/s
10. CC(C)CCO [Isopentyl alcohol]  65.8 ± 25 spikes/s
11. OCCc1ccccc1 [2-phenylethanol]  63.9 ± 26 spikes/s
12. CCCCCC(C)=O [2-heptanone]  54.2 ± 25 spikes/s
13. CCCC(O)CC (configuration not stated) [3-hexanol]  52.3 ± 27 spikes/s
14. CCOC(=O)C(C)O (configuration not stated) [Ethyl lactate]  51.4 ± 27 spikes/s
15. CCCOC(C)=O [propyl acetate]  51 ± 32 spikes/s
